Test results as given in PubChem BioAssay (EPA / NIEHS).
Inconclusive results are not listed. Active and inactive are the calls of the source. Rule for the calls, unless noted: active = hit-call score of the fitted dose curve at least 0.9, where 1 is the maximum; inconclusive = response in the unintended direction; inactive = score below 0.9.

Key:
[1] = molecular target: Glucocorticoid receptor (Homo sapiens) (UniProt P04150); experiment: ATG_GR_TRANS: Attagene TRANS-FACTORIAL HepG2 Assay for human Glucocorticoid Receptor (GR) (AID 2282978); settings: HepG2 Attagene TRANS GR reporter, mRNA transcription;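 note: activators score as hits since higher reporter transcript over DMSO is fitted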
Chain of Glucocorticoid receptor (Homo sapiens) (P04150 whole entry, looked up, the tested form may be a part): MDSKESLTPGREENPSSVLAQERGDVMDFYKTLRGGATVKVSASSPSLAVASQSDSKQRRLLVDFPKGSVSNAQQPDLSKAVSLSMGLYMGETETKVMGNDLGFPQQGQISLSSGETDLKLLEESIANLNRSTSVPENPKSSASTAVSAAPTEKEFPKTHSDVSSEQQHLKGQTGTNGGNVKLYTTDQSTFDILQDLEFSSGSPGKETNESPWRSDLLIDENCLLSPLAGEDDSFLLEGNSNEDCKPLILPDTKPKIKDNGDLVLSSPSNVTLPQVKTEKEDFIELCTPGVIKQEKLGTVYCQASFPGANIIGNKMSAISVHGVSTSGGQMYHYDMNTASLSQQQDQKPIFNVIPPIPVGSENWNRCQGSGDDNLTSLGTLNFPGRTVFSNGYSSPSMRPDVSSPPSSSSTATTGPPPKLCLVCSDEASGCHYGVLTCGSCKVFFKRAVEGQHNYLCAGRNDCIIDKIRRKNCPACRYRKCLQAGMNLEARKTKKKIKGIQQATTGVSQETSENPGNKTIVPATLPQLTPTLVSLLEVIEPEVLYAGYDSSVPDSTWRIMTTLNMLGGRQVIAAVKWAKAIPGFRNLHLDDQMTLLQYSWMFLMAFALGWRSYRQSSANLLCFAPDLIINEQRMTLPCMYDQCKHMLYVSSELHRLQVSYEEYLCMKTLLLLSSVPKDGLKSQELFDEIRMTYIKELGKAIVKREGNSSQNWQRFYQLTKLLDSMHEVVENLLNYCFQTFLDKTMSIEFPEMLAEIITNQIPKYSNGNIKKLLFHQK
Outline: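 Fluorescent capillary-electrophoresis quantitation of reporter mRNA is the readout, taken 24 h after dosing human HepG2 cells carrying transiently transfected GAL4-UAS reporter units activated by chimeric NR-GAL4 fusions; activity scored as induction over DMSO.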

[2] = molecular target: Bile acid receptor (Homo sapiens) (UniProt Q96RI1); experiment: ATG_FXR_TRANS: Attagene TRANS-FACTORIAL HepG2 Assay for Farnesoid X Receptor (FXR) (AID 2282979); settings: HepG2 Attagene TRANS FXR-GAL4 reporter transcription;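 note: hits raise reporter mRNA above DMSO so AC50 marks FXR activation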
Chain of Bile acid receptor (Homo sapiens) (Q96RI1 whole entry, looked up, the tested form may be a part): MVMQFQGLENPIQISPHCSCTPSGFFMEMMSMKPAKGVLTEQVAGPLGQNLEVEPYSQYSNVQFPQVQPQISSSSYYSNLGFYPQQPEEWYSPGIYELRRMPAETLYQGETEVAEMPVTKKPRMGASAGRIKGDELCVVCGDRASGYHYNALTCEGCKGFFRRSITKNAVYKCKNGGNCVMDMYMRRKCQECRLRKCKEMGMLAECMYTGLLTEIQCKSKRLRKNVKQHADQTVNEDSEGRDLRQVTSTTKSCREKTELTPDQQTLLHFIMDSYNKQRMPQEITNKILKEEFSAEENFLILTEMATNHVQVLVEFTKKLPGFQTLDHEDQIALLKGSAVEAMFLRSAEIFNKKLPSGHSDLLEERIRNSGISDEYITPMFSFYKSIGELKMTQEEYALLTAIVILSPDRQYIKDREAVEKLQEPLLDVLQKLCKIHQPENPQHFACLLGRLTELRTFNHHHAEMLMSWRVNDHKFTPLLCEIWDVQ
Outline: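 Chimeric FXR-GAL4 activity in transiently transfected human HepG2 liver cells is scored as induction of reporter mRNA after 24 h of dosing. Detection uses RT-PCR with fluorescent labelling and capillary electrophoresis, with DMSO serving as baseline.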

[3] = molecular target: Oxysterols receptor LXR-alpha (Homo sapiens) (UniProt Q13133); experiment: ATG_LXRa_TRANS: Attagene TRANS-FACTORIAL HepG2 Assay for human Liver X Receptor alpha (LXRa) (AID 2282980); settings: HepG2 Attagene TRANS reporter, LXRa transactivation
Chain of Oxysterols receptor LXR-alpha (Homo sapiens) (Q13133 whole entry, looked up): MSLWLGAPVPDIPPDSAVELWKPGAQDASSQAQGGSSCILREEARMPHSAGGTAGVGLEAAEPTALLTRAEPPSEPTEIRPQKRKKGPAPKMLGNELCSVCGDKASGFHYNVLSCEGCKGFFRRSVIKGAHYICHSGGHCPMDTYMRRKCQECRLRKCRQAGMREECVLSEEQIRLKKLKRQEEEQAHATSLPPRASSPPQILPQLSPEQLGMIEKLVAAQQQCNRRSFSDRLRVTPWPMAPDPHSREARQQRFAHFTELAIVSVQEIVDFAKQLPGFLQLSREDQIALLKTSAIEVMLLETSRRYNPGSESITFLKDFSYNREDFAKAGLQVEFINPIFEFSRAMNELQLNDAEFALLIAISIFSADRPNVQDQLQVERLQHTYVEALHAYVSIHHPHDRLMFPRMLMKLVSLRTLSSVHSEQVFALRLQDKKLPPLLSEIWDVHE
Outline: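 Transient HepG2 transfectants, 24 h dosing, RT-PCR/CE mRNA reporter quantitation; gain-of-signal vs DMSO.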

[4] = ATG_M_06_TRANS: Attagene TRANS-FACTORIAL HepG2 Assay for M06 Transcription Factor (Internal Marker) (AID 2282983); settings: HepG2 Attagene TRANS M06 internal marker reporter
Outline: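 Measured by capillary electrophoresis of fluorescently labelled RT-PCR products, this endpoint reflects reporter mRNA in HepG2 cells harbouring exogenous NR-GAL4 reporter constructs after 24 h exposure, with DMSO as baseline.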

[5] = ATG_M_32_TRANS: Attagene TRANS-FACTORIAL HepG2 Assay for M32 Transcription Factor (Internal Marker) (AID 2282984); settings: HepG2 Attagene TRANS M32 internal marker reporter
Outline: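 Using transiently transfected HepG2 cells exposed to test chemicals for 24 h, reporter transcripts are converted to labelled cDNA fragments and quantified by capillary electrophoresis. DMSO defines the activity baseline.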

[6] = molecular target: Hepatocyte nuclear factor 4-alpha (Homo sapiens) (UniProt P41235); experiment: ATG_HNF4a_TRANS: Attagene TRANS-FACTORIAL HepG2 Assay for human Hepatocyte Nuclear Factor 4 alpha (HNF4a) (AID 2282982); settings: HepG2 HNF4a transactivation reporter, mRNA readout
Chain of Hepatocyte nuclear factor 4-alpha (Homo sapiens) (P41235 whole entry, looked up): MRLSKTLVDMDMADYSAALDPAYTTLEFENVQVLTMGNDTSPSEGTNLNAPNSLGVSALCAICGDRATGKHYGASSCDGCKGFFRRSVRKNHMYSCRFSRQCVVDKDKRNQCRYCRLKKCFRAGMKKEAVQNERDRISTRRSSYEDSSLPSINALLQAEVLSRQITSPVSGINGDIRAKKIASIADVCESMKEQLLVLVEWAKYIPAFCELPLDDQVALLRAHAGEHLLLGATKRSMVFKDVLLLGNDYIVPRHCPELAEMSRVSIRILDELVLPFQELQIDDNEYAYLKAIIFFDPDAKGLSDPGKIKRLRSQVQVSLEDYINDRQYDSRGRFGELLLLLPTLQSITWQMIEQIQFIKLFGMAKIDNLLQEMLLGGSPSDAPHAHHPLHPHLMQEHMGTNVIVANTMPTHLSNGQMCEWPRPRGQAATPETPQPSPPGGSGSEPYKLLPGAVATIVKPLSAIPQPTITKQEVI
Outline: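 Transfected HepG2 reporter cells are dosed for 24 h; reporter RNA is reverse-transcribed, amplified, fluorescently labelled and HpaI-digested before CE sizing. Positive-direction fit against DMSO.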

[7] = molecular target: Nuclear receptor subfamily 4 group A member 2 (Homo sapiens) (UniProt P43354); experiment: ATG_NURR1_TRANS: Attagene TRANS-FACTORIAL HepG2 Assay for human Nuclear Receptor Related Protein 1 (NURR1) (AID 2282985); settings: HepG2 Attagene TRANS reporter, mRNA readout
Chain of Nuclear receptor subfamily 4 group A member 2 (Homo sapiens) (P43354 whole entry, looked up): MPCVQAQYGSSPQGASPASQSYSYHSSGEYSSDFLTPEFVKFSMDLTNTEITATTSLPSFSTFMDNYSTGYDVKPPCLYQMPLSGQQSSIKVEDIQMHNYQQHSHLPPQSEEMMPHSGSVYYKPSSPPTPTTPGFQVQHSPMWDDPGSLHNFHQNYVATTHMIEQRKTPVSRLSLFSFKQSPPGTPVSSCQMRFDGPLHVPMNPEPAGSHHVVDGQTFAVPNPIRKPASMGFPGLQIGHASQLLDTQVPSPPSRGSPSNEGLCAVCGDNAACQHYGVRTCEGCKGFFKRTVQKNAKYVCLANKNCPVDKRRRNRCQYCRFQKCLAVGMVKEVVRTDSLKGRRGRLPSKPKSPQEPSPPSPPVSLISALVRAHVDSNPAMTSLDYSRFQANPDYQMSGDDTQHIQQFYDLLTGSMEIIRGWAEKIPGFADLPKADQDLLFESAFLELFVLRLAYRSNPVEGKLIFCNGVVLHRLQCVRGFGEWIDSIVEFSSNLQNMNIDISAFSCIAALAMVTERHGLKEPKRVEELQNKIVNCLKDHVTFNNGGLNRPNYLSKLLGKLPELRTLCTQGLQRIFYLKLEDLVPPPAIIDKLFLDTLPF
Outline: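 Cells: HepG2, transiently transfected. Exposure: 24 h. Detection: fluorescence of labelled RT-PCR products separated by capillary electrophoresis; upward fit versus DMSO.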

[8] = molecular target: Transcriptional activator Myb (Homo sapiens) (UniProt P10242); experiment: ATG_Myb_CIS: Attagene CIS-FACTORIAL HepG2 Assay for human Myeloblastosis (Myb) Proto-Oncogene Transcription Factor (AID 2282986; active = hit-call score of the fitted dose curve at least 0.9, where 1 is the maximum; inactive = score below 0.9); settings: HepG2 Attagene CIS-FACTORIAL Myb reporter transcription; actives raise or lower the signal
Chain of Transcriptional activator Myb (Homo sapiens) (P10242 whole entry, looked up): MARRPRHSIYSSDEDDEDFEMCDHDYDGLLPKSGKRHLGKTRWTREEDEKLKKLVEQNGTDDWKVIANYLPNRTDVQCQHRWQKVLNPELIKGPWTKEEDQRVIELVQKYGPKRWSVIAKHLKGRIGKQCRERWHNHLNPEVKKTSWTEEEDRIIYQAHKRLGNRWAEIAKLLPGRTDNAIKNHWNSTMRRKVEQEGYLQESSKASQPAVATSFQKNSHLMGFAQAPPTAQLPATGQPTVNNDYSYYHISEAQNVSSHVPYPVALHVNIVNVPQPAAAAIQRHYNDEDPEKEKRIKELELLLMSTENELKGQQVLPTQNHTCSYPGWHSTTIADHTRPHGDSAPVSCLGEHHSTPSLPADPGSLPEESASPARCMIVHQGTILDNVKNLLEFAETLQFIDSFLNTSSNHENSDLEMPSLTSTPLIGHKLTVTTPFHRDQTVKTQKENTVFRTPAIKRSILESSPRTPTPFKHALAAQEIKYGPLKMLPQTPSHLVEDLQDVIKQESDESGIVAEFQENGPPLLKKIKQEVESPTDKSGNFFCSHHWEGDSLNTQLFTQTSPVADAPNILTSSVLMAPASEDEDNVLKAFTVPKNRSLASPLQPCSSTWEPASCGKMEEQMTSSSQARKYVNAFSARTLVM
Outline: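 Reporter transcript levels, quantified by fluorescent RT-PCR and capillary electrophoresis, serve as the read-out. Transfected HepG2 cells carrying cis-promoter reporter units are dosed for 24 hours, and curves are fitted bidirectionally against DMSO controls.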

[9] = molecular target: Estrogen-related receptor gamma (Homo sapiens) (UniProt P62508); experiment: ATG_ERRg_TRANS: Attagene TRANS-FACTORIAL HepG2 Assay for human Estrogen-Related Receptor gamma (ERRg) (AID 2282977); settings: HepG2 Attagene TRANS reporter, ERRg transactivation;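 note: hits increase reporter signal over DMSO so potencies reflect activators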
Chain of Estrogen-related receptor gamma (Homo sapiens) (P62508 whole entry, looked up, the tested form may be a part): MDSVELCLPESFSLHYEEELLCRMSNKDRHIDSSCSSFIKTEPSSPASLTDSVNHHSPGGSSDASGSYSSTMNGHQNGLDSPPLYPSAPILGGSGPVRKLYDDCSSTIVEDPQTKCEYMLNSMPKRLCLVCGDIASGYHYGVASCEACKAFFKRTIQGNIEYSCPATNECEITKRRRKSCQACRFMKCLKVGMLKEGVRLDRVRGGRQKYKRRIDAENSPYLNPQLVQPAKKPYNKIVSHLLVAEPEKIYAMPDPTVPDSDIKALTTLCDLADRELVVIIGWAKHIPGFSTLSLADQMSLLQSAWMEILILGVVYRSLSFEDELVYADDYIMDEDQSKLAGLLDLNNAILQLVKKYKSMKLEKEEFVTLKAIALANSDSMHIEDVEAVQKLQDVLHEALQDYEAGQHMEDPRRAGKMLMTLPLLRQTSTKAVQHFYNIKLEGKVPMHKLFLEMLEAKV
Outline: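 HepG2 cells transiently transfected with multiplexed GAL4-UAS reporter units and chimeric NR-Gal4 constructs were exposed to test chemicals for 24 h. Reporter mRNA was measured by RT-PCR, 6-FAM primer extension, HpaI digestion and capillary electrophoresis; gain-of-signal versus DMSO.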

[10] = molecular target: Oxysterols receptor LXR-beta (Homo sapiens) (UniProt P55055); experiment: ATG_LXRb_TRANS: Attagene TRANS-FACTORIAL HepG2 Assay for human Liver X Receptor beta (LXRb) (AID 2282981); settings: HepG2 Attagene TRANS GAL4-LXRb reporter, mRNA
Chain of Oxysterols receptor LXR-beta (Homo sapiens) (P55055 whole entry, looked up, the tested form may be a part): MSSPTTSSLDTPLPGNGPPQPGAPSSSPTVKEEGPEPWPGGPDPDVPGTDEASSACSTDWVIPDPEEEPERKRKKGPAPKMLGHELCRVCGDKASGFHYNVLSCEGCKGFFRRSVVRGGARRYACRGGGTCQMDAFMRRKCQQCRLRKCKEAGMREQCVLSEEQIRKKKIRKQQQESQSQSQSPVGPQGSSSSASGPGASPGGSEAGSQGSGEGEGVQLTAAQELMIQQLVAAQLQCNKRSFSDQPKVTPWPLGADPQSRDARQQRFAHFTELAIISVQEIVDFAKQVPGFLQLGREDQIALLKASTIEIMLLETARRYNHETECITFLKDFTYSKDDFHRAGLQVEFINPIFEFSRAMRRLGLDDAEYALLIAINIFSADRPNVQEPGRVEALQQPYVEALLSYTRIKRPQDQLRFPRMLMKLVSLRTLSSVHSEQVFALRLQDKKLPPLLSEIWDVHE
Outline: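 Cells: HepG2, transiently transfected with GAL4-UAS reporter units plus LXRb-Gal4 fusion. Treatment: 24 h. Detection: reporter mRNA by RT-PCR, 6-FAM labelling, HpaI digestion, capillary electrophoresis.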

Measured: outcome

CCN1CCCC1=O
inactive: [1] | [2] | [3] | [4] | [5]

C[N+](C)(C)CCCNS(=O)(=O)C(F)(F)C(F)(F)C(F)(F)C(F)(F)C(F)(F)C(F)(F)C(F)(F)C(F)(F)F
inactive: [1] | [2] | [6] | [7] | [8]

CCc1cccc(C)c1N
inactive: [9] | [3] | [5] | [7] | [8]

CCCCCOC(=O)CCCCC
inactive: [9] | [3] | [8]

COc1ccc(C(=O)c2ccccc2)c(O)c1
inactive: [1] | [2] | [10] | [4] | [5] | [7] | [8]

CCCCCCCCCCCC(C)=O
inactive: [1] | [2] | [6] | [8]

CCCCCCCC(=O)OCC(COC(=O)CCCCCCC)OC(=O)CCCCCCC
inactive: [1] | [2] | [3] | [7] | [8]

CC(C)(C)C1CCC(=O)CC1
inactive: [1] | [2] | [3] | [10] | [8]

CCOC(=O)/C=C\C(=O)OCC
inactive: [9] | [10] | [6] | [5] | [7] | [8]

C=CC(=O)OCCCCCCOC(=O)C=C
inactive: [9] | [3] | [4] | [5] | [7]

COC(=O)c1ccc(C(=O)OC)c(C(=O)OC)c1
inactive: [9] | [3] | [10] | [6] | [4] | [5] | [8]

C=Cc1ccc(OC(C)=O)cc1
inactive: [9] | [6] | [4] | [5] | [8]

CCCCCCCCCCCCC
inactive: [1] | [2] | [10] | [6] | [4] | [5] | [7] | [8]
